Reference: PubChem BioAssay AID411 (National Center for Advancing Translational Sciences (NCATS), 2006)
About 1,600 (2.2%) of roughly 72,000 compounds were called active. Shown is part of a subset that was picked to be rich in actives. A number with no mark means an inactive call. The call rests on the fitted dose curve; in most records, active means well fitted inhibition curve with a large enough effect; inconclusive means small, poorly fitted or top-dose-only effect; inactive means flat fitted curve, though single readings scatter.

biological target: Luciferin 4-monooxygenase (Photinus pyralis) (UniProt P08659); assay: qHTS Assay for Inhibitors of Firefly Luciferase; details: purified firefly luciferase, luminescence, 8 min; series mostly up to 57.1 µM; further: nearly all actives have a fitted effect of over 40% in size
Protocol: To aid in the interpretation of high-throughput screening (HTS) results derived from luciferase-based assays, we used quantitative HTS, an approach that defines the concentration-response behavior of each library sample, to profile the ATP-dependent luciferase from Photinus pyralis against more than 72 000 samples. Luciferase (PKLight, Cambrex Corporation) was assayed for its ability to generate light using ATP and luciferin as substrates. The ATP concentration in the assay (10 uM) was within the linear range of enzyme activity for the assay conditions used. See following reference for further details: [1] Auld DS, Southall NT, Jadhav A, Johnson RL, Diller DJ, Simeonov A, Austin CP, Inglese J. Characterization of chemical libraries for luciferase inhibitory activity. J Med Chem. 2008 Apr 24;51(8):2372-86. Auld DS, Zhang YQ, Southall NT, Rai G, Landsman M, Maclure J, Langevin D, Thomas CJ, Austin CP, Inglese J. A Basis for Reduced Chemical Library Inhibition of Firefly Luciferase Obtained from Directed Evolution. J. Med. Chem., 2009, 52 (5), pp 1450#1458 [3] Auld DS, Thorne N, Nguyen DT, Inglese J. A specific mechanism for nonspecific activation in reporter-gene assays. ACS Chem Biol. 2008 Aug 15;3(8):463-70. Auld DS, Thorne N, Maguire WF, Inglese J. Mechanism of PTC124 activity in cell-based luciferase assays of nonsense codon suppression. Proc Natl Acad Sci U S A. 2009 Mar 3;106(9):3585-90. Inglese J, Auld DS, Jadhav A, Johnson RL, Simeonov A, Yasgar A, Zheng W, Austin CP. Quantitative high-throughput screening: a titration-based approach that efficiently identifies biological activities in large chemical libraries. Proc Natl Acad Sci U S A. 2006 Aug 1;103(31):11473-8.
Four uL of substrate mix (final concentration, 50 mM imidazole pH 7.2, 50 mM KCl, 7 mM MgCl2, 10 uM ATP, 0.01% Tween 20, 0.05% BSA) was dispensed into white 1536 well plates. Twenty-three nL of compound was delivered by a pin tool and 2 uL of luciferase detector mix (PKLight, Cambrex) was added. Following 8-minute incubation at ambient temperature, luminescence was measured by a ViewLux (Perkin Elmer) at 5 seconds exposure/plate.
On the % scale 0 is the no-effect control and ±100 the full control effect; potency means the concentration at half of the fitted maximal effect.

Chain of Luciferin 4-monooxygenase (Photinus pyralis) (P08659 whole entry, looked up): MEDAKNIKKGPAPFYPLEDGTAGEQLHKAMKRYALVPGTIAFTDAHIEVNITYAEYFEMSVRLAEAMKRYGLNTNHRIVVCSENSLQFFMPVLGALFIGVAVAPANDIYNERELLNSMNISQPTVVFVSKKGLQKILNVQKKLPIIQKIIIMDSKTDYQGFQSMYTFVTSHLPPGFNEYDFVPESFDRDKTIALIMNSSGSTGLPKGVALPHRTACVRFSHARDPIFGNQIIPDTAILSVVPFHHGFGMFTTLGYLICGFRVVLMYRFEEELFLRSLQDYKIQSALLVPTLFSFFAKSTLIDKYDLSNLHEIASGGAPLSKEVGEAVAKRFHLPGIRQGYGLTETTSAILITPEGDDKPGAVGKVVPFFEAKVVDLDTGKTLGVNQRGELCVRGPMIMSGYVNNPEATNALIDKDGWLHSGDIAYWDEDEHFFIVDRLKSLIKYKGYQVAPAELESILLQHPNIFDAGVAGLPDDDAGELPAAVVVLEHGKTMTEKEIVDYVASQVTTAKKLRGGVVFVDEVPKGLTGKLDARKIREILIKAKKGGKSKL

**Q.** `COc1ccc(NC(=O)Nc2cccc3cccnc23)cc1` was tested. Which Potency did it give?
**A.** Its Potency is 5.01 µM (active).

**Q.** Which activity change, negative = inhibition does the source give for `CC[C@]1(O)C(=O)OCc2c1cc1n(c2=O)Cc2cc3ccccc3nc2-1` here?
**A.** Its activity change, negative = inhibition is 1.26% [at 11.4 µM].

**Q.** Which activity change, negative = inhibition does the source give for `Cc1cccc([C@H](C)c2cnc[nH]2)c1C` here?
**A.** Its activity change, negative = inhibition is “inactive”.

**Q.** With `c1ccc(CN2CC[C@@]3(CCCNC3)C2)cc1` as the compound, how does the activity change, negative = inhibition read?
**A.** The activity change, negative = inhibition was 0.194% [at 11.4 µM].

**Q.** `CC(C)(c1ccc(OC[C@@H]2CO2)cc1)c1ccc(OC[C@H]2CO2)cc1` was tested. Which activity change, negative = inhibition did it give?
**A.** The activity change, negative = inhibition was “inactive”.
